Over roughly 68,000 sequences, “fluorescence intensity (a.u.)” has its median near 9,100; the highest 2% begin near 16,000. For the sample, the highest values were picked, then their nearest neighbours and some sequences at random.

In this test the target is OsWRKY34 (Oryza sativa, UniProt Q0JBA9 1-250). In words: protein-binding microarray (RPBM); PBS, 2% BSA, 51.3 ng/ul salmon testes DNA, 50 uM zinc acetate, 200 nM TF, 25 C, 1 h; high values mean tight binding. Particulars: protein: recombinant; tags: N-terminal polyhistidine and DsRed monomer fusion (pET32a); label: CyDye5-dUTP incorporated in the synthesized complementary strand; 3' TTTTT single-stranded linker to array surface; dsDNA, one strand shown. A digest of the protocol: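 Per-feature fluorescence intensity (arbitrary units), read on an Axon 4000B scanner, is the binding signal. Transcription factors carrying an N-terminal polyhistidine tag and DsRed fusion were expressed in E. coli BL21-CodonPlus and purified on Ni–NTA. A custom Agilent array, made double-stranded by primer extension with Cy5-dUTP and blocked with 2% BSA, was incubated with 200 nM protein in PBS, 2% BSA, salmon testes DNA and 50 µM zinc acetate at 25 °C for 1 h and then washed.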
Sequence of OsWRKY34 (Q0JBA9 entry or part of it): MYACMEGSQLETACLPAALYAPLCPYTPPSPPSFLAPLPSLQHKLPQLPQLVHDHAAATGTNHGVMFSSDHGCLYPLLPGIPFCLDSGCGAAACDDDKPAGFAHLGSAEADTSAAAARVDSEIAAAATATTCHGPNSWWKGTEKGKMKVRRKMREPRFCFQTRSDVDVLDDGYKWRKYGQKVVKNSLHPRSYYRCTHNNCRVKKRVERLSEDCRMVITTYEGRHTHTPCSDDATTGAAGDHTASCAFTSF
Turning to “CTATTATAGCGTGTCGGACACTGACTCCTCCCATGTTCCTCGGAGTCACCTAGTGCAG”, the binding signal was 11100 fluorescence intensity (a.u.).
The figure for “ACGGTGCCGAACGAGCTTGGGGATGGGGACGGCGGCGGGGCGGAGTCACCTAGTGCAG” is 10200 fluorescence intensity (a.u.); for “AGCCTATTTCATTTGATATATCATGGTGCATGATCTAATTCGGAGTCACCTAGTGCAG” it is 11100 fluorescence intensity (a.u.).
Turning to “CTTTCTGATCACCAACTCCGCTCCTTTTAATCGCAACTACCGGAGTCACCTAGTGCAG”, the binding signal is 9660 fluorescence intensity (a.u.).
With “ATGCGTGCGCTCAGCCCATTCTGCTTGTATTTTCAGTACACGGAGTCACCTAGTGCAG”, the binding signal is 11300 fluorescence intensity (a.u.).
With “AGTTTTGTTTCTTTCCTGTTCACAGTTCACCTTTGCCTTTCGGAGTCACCTAGTGCAG”, the binding signal is 12400 fluorescence intensity (a.u.).
The figure for “TTTTTTTCTCCTTTCCTTCTTCTCTCTCTCTCTTTTTTTTCGGAGTCACCTAGTGCAG” is 8870 fluorescence intensity (a.u.).
The result for “ACCCTCGGACCGGTTTTTTTACTATGCCTCAAACATGTTCCGGAGTCACCTAGTGCAG” reads 9800 fluorescence intensity (a.u.); that for “CATTACTTTTTTGGTGGACTTGCAAAAACATGGGCATTTTCGGAGTCACCTAGTGCAG”, 8680 fluorescence intensity (a.u.); that for “TCCTTGTGCCCACTTCTAGCTAGCTTCCAAGTTCCAACCACGGAGTCACCTAGTGCAG”, 13700 fluorescence intensity (a.u.).
For “CTCCATATTTTAATGTATGCCGCCGTTGACTTTTTGTTTACGGAGTCACCTAGTGCAG”, the binding signal was 20200 fluorescence intensity (a.u.).
For the sequence “TTCTTTTTCGTTTTCTTCTCATTCTTCTTTTTTTTCCTTTCGGAGTCACCTAGTGCAG”, the binding signal is 14300 fluorescence intensity (a.u.).
For “GGATCTCGTTTGTCTGGTTTTCGTAAGTTGAGGGACGGGTCGGAGTCACCTAGTGCAG”, the binding signal is 8380 fluorescence intensity (a.u.).
The result for “GTCCGCATCCAATTCCCGGGCCATTCGAAATCCCCAACACCGGAGTCACCTAGTGCAG” reads 10200 fluorescence intensity (a.u.); that for “GTTTTGCACATCCGGTTTTCTCTCTCTCTCTCTCTCCTTTCGGAGTCACCTAGTGCAG”, 16700 fluorescence intensity (a.u.); that for “TATTTTAATGTATGATGCCGTTGACTTTTTAACCAACGTTCGGAGTCACCTAGTGCAG”, 27000 fluorescence intensity (a.u.).
The result for “TACGCTGTGATCCCCGTCTTCAATTTCTCGTTCGCTCTCACGGAGTCACCTAGTGCAG” reads 12800 fluorescence intensity (a.u.).
The figure for “CCTTGTTTGCTCGGTTTTTGTAAGTTGAGGGACGGGTCATCGGAGTCACCTAGTGCAG” is 18700 fluorescence intensity (a.u.); for “ATCTTCCCTTACAGTGACATCCTTTGTTCTTGCCGTCTCTCGGAGTCACCTAGTGCAG” it is 17600 fluorescence intensity (a.u.).
On to “TGTTATTATGTTTCAGGAATACTTCCTCTGGTTATAAATACGGAGTCACCTAGTGCAG”, for which the binding signal was 9850 fluorescence intensity (a.u.).
In the case of “CCGAGCACCCACCCGCCGCCGCCGCCGTCGCCGATTCATGCGGAGTCACCTAGTGCAG”, the binding signal was 9080 fluorescence intensity (a.u.).
As to “ATTCTCAAAATCGAATTTGTTTTTATATTTCCCTTACTGTCGGAGTCACCTAGTGCAG”, the binding signal is 14700 fluorescence intensity (a.u.).
In the case of “GTGGGCATGATTTTCTTCTGTTTTCTCGTTTTAATTTTTTCGGAGTCACCTAGTGCAG”, the binding signal was 20100 fluorescence intensity (a.u.).
The result for “ATATATATATATATATATATATGTGTGTGTGTGTGTGTCCCGGAGTCACCTAGTGCAG” reads 14500 fluorescence intensity (a.u.); that for “AGTTTCAGTAGCCTCGCCGATCGACTTGCCACACCGCCGTCGGAGTCACCTAGTGCAG”, 9260 fluorescence intensity (a.u.).
In the case of “GCTTTTGAGTTGACAGCCACCGTTTTTAACCAACGCGCGACGGAGTCACCTAGTGCAG”, the binding signal was 8140 fluorescence intensity (a.u.).
With “CAGGATTGCTTGGAGATTCGTGCGGGGACGCGCGGGGTGACGGAGTCACCTAGTGCAG”, the binding signal was 9720 fluorescence intensity (a.u.).
“GGTGGGAGCACGATGCGGGACGTGGGGTGGGATCGGAAGCCGGAGTCACCTAGTGCAG”: the binding signal is 8590 fluorescence intensity (a.u.).
The figure for “TCTGTATATAAGGCCTGATTTAGTTCCCAAATTTTTTTTCCGGAGTCACCTAGTGCAG” is 8100 fluorescence intensity (a.u.); for “CTCTCACACCGTGCCATATCCCGAACATCCCTTGATCGAACGGAGTCACCTAGTGCAG” it is 9530 fluorescence intensity (a.u.); for “CCACTCACTCTGTGTTTCACTTGCTGCCTTTCAGTTGCAACGGAGTCACCTAGTGCAG” it is 8820 fluorescence intensity (a.u.).
The result for “TGAGTTGTTTTGTTGATAGGTATAGATATGAATCGAATTACGGAGTCACCTAGTGCAG” reads 8950 fluorescence intensity (a.u.); that for “ATTTTGATTAGTGCGTTTGATTAGTGGTGTTTATTATGTCCGGAGTCACCTAGTGCAG”, 9410 fluorescence intensity (a.u.); that for “AACTTTCTCCCACCGGCCACCGCGCGTCTCTTGCCACGACCGGAGTCACCTAGTGCAG”, 12200 fluorescence intensity (a.u.).
The figure for “GAACCTGTCTACATCGGCCGTGTCTCGTGCACTTGCTCTCCGGAGTCACCTAGTGCAG” is 10700 fluorescence intensity (a.u.).
For the sequence “GATTCTAAACATCCACTCACACCTCATTTTTTTCATTAGCCGGAGTCACCTAGTGCAG”, the binding signal is 9350 fluorescence intensity (a.u.).
The figure for “CTAATCCTCCTGCTCCATCTCGATCCACATAACGATCCACCGGAGTCACCTAGTGCAG” is 8470 fluorescence intensity (a.u.); for “CGTACGCGCCCACGCCCACTCCCACGCCTTCGCGCGCGCGCGGAGTCACCTAGTGCAG” it is 9220 fluorescence intensity (a.u.); for “CAGCAGCGGCGGCGGCGGCGGCGGCGGGGTGGTGGAACCTCGGAGTCACCTAGTGCAG” it is 9080 fluorescence intensity (a.u.).
Take “GATTTGGGTTGAAATATGATATGGGTTGGATTGGTTTGGACGGAGTCACCTAGTGCAG”: the binding signal is 16100 fluorescence intensity (a.u.).
The figure for “CACCGCCGAACGCACGATTTCTTCCCGACGCTGTCACTTGCGGAGTCACCTAGTGCAG” is 8190 fluorescence intensity (a.u.); for “CCGCGATCTGTTTCGTCCAGCTTAATTTGTTGCTGTTCTGCGGAGTCACCTAGTGCAG” it is 11300 fluorescence intensity (a.u.).
With “TTACAAACAAAAACTCAAAATCCCTTATATTTTGGGACAGCGGAGTCACCTAGTGCAG”, the binding signal was 64700 fluorescence intensity (a.u.).
“CGTTTCTCTTTCTTTCTTCCCTTCGGTTTCTCCTCCTCTCCGGAGTCACCTAGTGCAG”: the binding signal was 10600 fluorescence intensity (a.u.).
The result for “CGTTCGCGTTTCGGTTTGACCGCGCGTCTCGCCTAGATTTCGGAGTCACCTAGTGCAG” reads 8650 fluorescence intensity (a.u.).
On to “CCATGTCCGGATTCTCTAGGATTGCCTCCAATTTCTTCGCCGGAGTCACCTAGTGCAG”, for which the binding signal was 8890 fluorescence intensity (a.u.).
Take “GGCGGCGGCGGCGGCGGCGGGGAGGAGGTGAAGGTGGAGGCGGAGTCACCTAGTGCAG”: the binding signal was 14100 fluorescence intensity (a.u.).

These data come from article PMC7819943, “Rice protein-binding microarrays: a tool to detect cis-acting elements near promoter regions in rice”.
